Several values for one entry are separate records, joined by “and”; a condition that tells them apart may be missing. Identical values can stand only once. In all, about 290,000 compounds went through this assay and about 27,000 (9.3%) were called active. For the sample, actives were picked, then their nearest neighbours and some compounds at random. Values without a mark were called inactive. Cut-off read from the data, not from the text of the source: active = inhibition mostly above about 28% (no sharp cut-off); inactive = mostly below about 43%.

The assay can be described thus: A qHTS for Small Molecule Inhibitors of Shiga Toxin. Note: 0% is about no effect. To be noted: Vero cells, Shiga toxin protein synthesis inhibition reporter; at 38.7 µM, hits give high values. For orientation: In qHTS, concentration-response curves come from the screen itself.
A word on the inhibition: it is the drop in the measured response relative to a control, in per cent. For the compound `C/C(N)=C(/C#N)C(=O)COC(=O)c1cc(-c2ccccc2)nc2ccc(Br)cc12`, the inhibition is -3.47%.
For the compound `COc1ccc(C(=O)CSc2nnnn2C)c(OC)c1`, the inhibition was 32.4%.
For `CC(C)[C@H](NC(=O)N1CC(=O)Nc2ccccc21)C(=O)N[C@@H](Cc1c[nH]c2ccccc12)C(=O)O`, the inhibition is -8.09%.
On to `COc1cc2c(cc1OC)CN(C(=O)c1cc(S(=O)(=O)N3CCCCC3)ccc1Cl)CC2`, for which the inhibition was 2%.
`Cc1cccc(/C(N)=N/OC(=O)c2ccccc2Cl)c1`: the inhibition is 74.6% (active).
The figure for `NC(=O)c1sc2nc3c(c(-c4ccccc4)c2c1N)CCC3` is -11.8%; for `CC(=O)OC(C(=O)NCCc1ccccc1)c1cccnc1` (configuration not stated) it is -5.15%.
As for `COc1ccc([N+](=O)[O-])cc1N(CC(=O)Nc1ccccc1C(=O)N1CCOCC1)S(C)(=O)=O`, the inhibition was -1.77%.
Regarding `CC(NC(=O)C1CCCN(S(=O)(=O)c2ccc(-n3cnnn3)cc2)C1)c1ccc(F)cc1` (configuration not stated), the inhibition is -5.87%.
Regarding `COc1cc(/C=N/NC(=O)Cc2ccccc2)cc(OC)c1OC`, the inhibition was -8.46%.
In the case of `Cc1ccc(NC(=O)Nc2nnc(-c3ccncc3)s2)cc1`, the inhibition was -16.3%.
The result for `CC(=O)Oc1ccc2c(c1)C(=O)c1ccccc1C2=O` reads 49.5%; that for `CCOC(=O)C1(Cc2ccccc2C)CCCN(C(=O)CN2C(=O)CSC2=O)C1` (configuration not stated), 78.9% (active).
The figure for `O=S(=O)(c1ccc(Cl)s1)N1CCC2(CC1)OCCO2` is 6.74%.
The result for `COc1ccc(/C=C(/NC(=O)c2ccco2)C(=O)Nc2ccc(C(C)=O)cc2)cc1` reads -4.34%; that for `COc1ccc(COC(=O)c2ccc(Cl)c(S(=O)(=O)N3CCOCC3)c2)cc1F`, -8.8%.
For `O=S(=O)(Nc1ccc2nc(-c3ccco3)[nH]c2c1)c1ccccc1`, the inhibition was 70.6% (active).
Turning to `O=C(CSc1nc(Nc2ccccc2)nc(N2CCOCC2)n1)Nc1cc(Cl)ccc1O`, the inhibition is -4.02%.
The figure for `COC(=O)c1cccc(N(CC(=O)NCC2CCCO2)C(=O)CCC(=O)Nc2cc(C)on2)c1` (configuration not stated) is -11.3%; for `CCN1C(=O)/C(=C2/Sc3ccccc3N2CCCS(=O)(=O)O)SC1=S` it is 13.4% and -2.41%.
The result for `Oc1ccc(-c2csc(Nc3cccnc3)n2)cc1` reads 121% (active); that for `Cc1cccc[n+]1CC(=O)c1ccccc1`, 5.04%.
The result for `COc1ccc(C(=O)NC2CC(C)(C)Cc3c2cnn3-c2ccccc2)c(OC)c1` (configuration not stated) reads -3.27%; that for `CC1C(=O)Nc2ccccc2N1C(=O)c1ccc(F)cc1F` (configuration not stated), 26.5%.
As for `CCOC(=O)c1ccc(NC2Nc3cc(C)nn3S2)cc1` (configuration not stated), the inhibition is 37.2%.
The result for `CCOc1cc(C(=S)N2CCOCC2)ccc1OS(=O)(=O)c1ccc(Br)cc1` reads 1.09%; that for `CC(=NC1CCN(Cc2ccccc2)CC1)c1c(O)[nH]c(=O)[nH]c1=O`, 21%; that for `COc1ccccc1-n1cnc2cc(NS(=O)(=O)c3ccccc3)ccc21`, 60.3% (active).
The figure for `O=C(c1ccc(OC2CCN(C/C=C/c3ccc(F)cc3)CC2)cc1)N1CCCCC1` is -5.42%; for `CN(C)c1ccnc(Nc2ccc(F)cc2)c1C#N` it is 7.86%; for `CCN1C(=NCCc2cccnc2)N[C@@H](c2ccccc2)[C@H](C(=O)OC)[C@H]1C` it is 12.2% and -9.8%.
The figure for `COCCNC(=O)CN(Cc1ccco1)C(=O)CCC(=O)Nc1nccs1` is -8.05%.
In the case of `Cc1ccc(C(C[N+](=O)[O-])c2c(C)cc3ccccn23)cc1` (configuration not stated), the inhibition is 6.95%.
Turning to `CC(NC(=O)c1ccc(N2CCNCC2)c([N+](=O)[O-])c1)C12CC3CC(CC(C3)C1)C2` (configuration not stated), the inhibition is -0.798%.
For `Cc1cccc(NC(=O)Nc2ccc3c(c2)OCO3)n1`, the inhibition was 76.3% (active).
The figure for `O=C(CSc1ncccn1)NCCc1ccccc1` is 1.16%; for `CC(C)CC(=O)NC(=S)NCc1ccccc1` it is -1.98%.
As for `Cc1cccc(NC(=O)/C=C/c2ccc3c(c2)OCO3)n1`, the inhibition was 70.2% (active).
For the compound `O=C(Nc1nnc(SCc2ccc(Cl)cc2Cl)s1)C1COc2ccccc2O1` (configuration not stated), the inhibition is -4.34%.
Consider `Cc1ccc(C(=O)Oc2ccc(C(=S)N3CCOCC3)cc2)cc1`, for which the inhibition is 3.46%.
The result for `O=C(Nc1ccc([N+](=O)[O-])cc1)OCCc1ccccn1` reads 44%; that for `O=C(CCC(=O)n1ncc2ccccc21)NCc1ccccc1Cl`, -2.08%; that for `O=C(OCC(=O)c1cccs1)c1ccc([N+](=O)[O-])o1`, 41.9%.
For `CC1CN(C(=S)Nc2ccc(S(N)(=O)=O)cc2)CC(C)O1` (configuration not stated), the inhibition was -8.32%.
The figure for `CCc1nonc1NC(=O)c1oc2ccc(Cl)cc2c1C` is 1.67%.
The figure for `COc1ccc(-c2cc(C(=O)NCCCn3ccnc3)no2)cc1` is 46.8%; for `CCOC(=O)c1nc(Nc2ccc(C(=O)OC)cc2)c2ccccc2n1` it is 17%.
As for `CC(C)(C)SCCNC(=O)c1cccc([N+](=O)[O-])c1`, the inhibition is -40.1% (active).
The figure for `O=C1CCN(CCCc2ccccc2)CCN1CCO` is -7.2%.
The figure for `Cc1nc([N+](=O)[O-])cn1CC(=O)Nc1ccc(Cl)cc1` is -12.3%; for `O=c1c2cc(Br)ccc2nc(-c2cccc(Cl)c2)n1O` it is 0.78%.
For `CN(C)CCN(C(=O)C1CCCCC1)c1nc2cc3c(cc2s1)OCO3`, the inhibition is -7.68%.
The result for `O=C(/C=C/c1ccc2c(c1)OCO2)NCc1ccc(F)cc1` reads 26.5%.
The result for `CN(C)CCCNC(=O)c1cc(C(=O)Cc2ccc(Cl)cc2)c[nH]1` reads -5.52%; that for `CC(=O)N[C@@H](C)C(=O)N1CCC(n2nccc2NC(=O)CCCc2ccccc2)CC1`, 57.5% (active); that for `C/C(=N\NC(=O)CNc1cccc2ccccc12)c1ccc(Br)s1`, -8.07%.
The result for `COc1cc2ccccc2cc1C(=O)N(CCN(C)C)c1nc2c(F)cccc2s1` reads -10.4%.
As for `CN(C)c1ccc(-c2nnc(-c3cccnc3)o2)cc1`, the inhibition was 104% (active).
The figure for `N#C/C(=C(/O)COC(=O)COc1ccc(Cl)cc1)c1nc2ccccc2[nH]1` is -6.24%; for `O=C(Nc1ccc(F)cc1)C1CCCN(S(=O)(=O)c2ccc(-n3cnnn3)cc2)C1` (configuration not stated) it is -10.1%.
Consider `N/C(Cc1ccc([N+](=O)[O-])cc1)=N\OC(=O)COc1ccc2ccccc2c1`, for which the inhibition was 12.2%.
The result for `C[C@@H](NC(=O)[C@@H]1Cc2ccccc2CN1)C(=O)NC1CCCC1` reads -1.81%; that for `Cc1ccc2cc(/C=N/Nc3ccc(C(=O)O)cc3)c(Cl)nc2c1`, 51.3% (active); that for `CCc1cccc(NC(=O)C2CCCN(S(=O)(=O)c3ccc4[nH]c(=O)ccc4c3)C2)c1` (configuration not stated), -5.44%.
As to `COc1cccc(-c2nc(S(=O)(=O)c3ccccc3)c(N3CCOCC3)o2)c1`, the inhibition was 20.2%.
The result for `CCn1c(SCC(=O)N/N=C/c2ccncc2)nc2ccccc21` reads -2.17%; that for `O=C(CCCCCNC(=O)c1ccccc1)N/N=C/c1ccccc1`, 11%; that for `CC(=O)Nc1ccc(S(=O)(=O)N2CCN(C3CCCCCCC3)CC2)cc1`, -14.3%.
The figure for `CC(C)OCCCNC(=S)N1CCC(C(=O)c2ccc3c(c2)OCCO3)CC1` is -16.4%; for `COc1ccc2oc(=O)c(C(=O)NCc3ccccn3)cc2c1` it is 24.7%; for `Cc1cccc(C(=O)N2CCc3c([nH]c4ccccc34)C2CC(C)C)n1` (configuration not stated) it is 52.7% (active).
Regarding `CCOC(=O)c1sc(NC(=O)c2ccncc2)nc1C`, the inhibition was 11%.
The figure for `O=C(c1ccncc1)N1CCN(c2ccc3ccccc3n2)CC1` is -6.23%.
The result for `CC1CN(C(=S)Nc2ccccc2F)CC(C)O1` (configuration not stated) reads -12%; that for `COc1cccc(-c2nc3ccc(N4CCN(C)CC4)cc3[nH]2)c1`, -25.4%; that for `CCOC(=O)c1nc(-c2ccc3c(c2)OCO3)[nH]c1C`, 41% (active).
The figure for `Cc1ccc(CN2CCN(/N=C/c3ccco3)CC2)c(C)c1` is 11.6%.
Turning to `CCCCC(=O)Nc1ccccc1N1CCN(c2ccc(F)cc2)CC1`, the inhibition is -8.03%.
The figure for `Cc1ccccc1N1CCN(S(=O)(=O)c2ccc3ccccc3c2)CC1` is -3.59%; for `CNC(=O)N1c2ccccc2C=Cc2ccccc21` it is -6.09%; for `O=C(COC(=O)c1ccc(N2CCCC2=O)cc1)c1ccc(OC(F)F)cc1` it is -2.32%.
As for `O=c1c2ccccc2nc(N/N=C/c2ccccc2)n1O`, the inhibition is 4.04%.
On to `COc1cccc(CNC(=O)CCC2CCCN(C(=O)c3ccc(F)c(Cl)c3)C2)c1` (configuration not stated), for which the inhibition is 0.606%.
The figure for `O=C(NCCCn1ccnc1)C1CCCN(S(=O)(=O)c2cc(Cl)ccc2Cl)C1` (configuration not stated) is -13%.
The result for `O=C1Nc2cc(C(=O)N3CCN(c4ccc(F)cc4)CC3)ccc2NC1CSCc1cccc(F)c1` (configuration not stated) reads -13.8%; that for `OCc1ccc(OCCCOc2cccc3cccnc23)cc1`, 31.7%.
The figure for `Cc1ccc(/C=N/NC(=O)c2cc3ccccc3cc2O)o1` is 51.6% (active); for `O=C(c1ccc(Cn2cc([N+](=O)[O-])cn2)o1)N1CCCC1` it is -5.81%; for `CCc1nc2nc(C)c(NS(=O)(=O)c3ccc4c(c3)CCCC4)c(=O)n2[nH]1` it is -6.5%.
In the case of `Cc1cc(C)c(S(=O)(=O)c2cc(F)ccc2C)c(=O)[nH]1`, the inhibition was -5.17%.
The figure for `CCOC(=O)c1cccc(NC(=O)CCc2nnc3ccc(N4CCOCC4)nn23)c1` is -1.45%.
The figure for `CCc1ccc(C(=O)NN=C2CCCCCC2)s1` is 50.4% (active).

The values above are taken from PubChem BioAssay AID2315 (National Center for Advancing Translational Sciences (NCATS), 2010).
